Test results: PubChem BioAssay (NCATS)
Records with an inconclusive call do not appear. Activity calls are given as the source filed them. Unless noted, calls come from the whole dose curve; as a rule, active = well fitted curve in either direction with a large enough effect (not every such curve was filed as active); inconclusive = small, poorly fitted or top-dose-only effect, or another doubt; inactive = flat fitted curve, though single readings scatter.

Experiments:
[1] = target: Lysosomal acid glucosylceramidase (Homo sapiens) (UniProt P04062); experiment: Glucocerebrosidase-p2 (AID 348; in the data active = potency below about 10 µM; note: potency is the fitted concentration of half-maximal effect); settings: purified GBA, blue fluorogenic substrate, 40 min
Procedure, shortened: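 Normal human glucocerebrosidase (0.2 nM) with blue fluorogenic substrate (80 uM final) in citrate/phosphate pH 5.9 with 10mM sodium taurocholate, 0.01% tween-20; 40 min RT, NaOH/glycine stop; fluorescence Ex 365/Em 440; AC50 from a titration from 0.6 nM upwards.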

[2] = AP1 Signaling Pathway (AID 357); settings: ME-180 AP-1-bla reporter, EGF-induced, beta-lactamase ratio, 5 h; at 7.69 µM (top of the series) unless noted;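 note: ME-180 reporter cells stimulated with EGF at its EC50 level; % is set by controls: 0 for no effect and ±100 for the full control effect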
Procedure, shortened: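 AP-1-bla ME-180 cells, Opti-MEM + 0.5% dialyzed FBS, plated overnight 37 °C. Cpd titration + EC50 EGF, 5 h 37 °C. CCF4 2.5 h RT; ex 405, em 460/530 ratio → %activity, AC50.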

[3] = NFAT Signaling Pathway (AID 444); settings: Jurkat NFAT-bla M1, carbachol, beta-lactamase ratio, 5 h; at 7.69 µM (top of the series) unless noted;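 note: carbachol stimulus at about its EC50 of 1 µM final; % is set by controls: 0 for no effect and ±100 for the full control effect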
Procedure, shortened: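 Jurkat cells carrying an NFAT-driven β-lactamase reporter and co-transfected muscarinic M1 receptor were treated with compound plus carbachol (1 uM final, an EC50 level) for 5 h at 37 °C. CCF4 loading followed for 1 h at RT; 460/530 nm ratio gave %activity.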

[4] = Stat Signaling Pathway (AID 446); settings: ME-180 (cervical carcinoma) SIE beta-lactamase reporter, IL-6 stimulated, 5 h; at 7.69 µM (top of the series) unless noted;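 note: ME-180 cervical cancer cells given 40 pM IL-6 alongside compound; SIE-controlled beta-lactamase reporter measured as 460/530 nm FRET emission ratio; % is set by controls: 0 for no effect and ±100 for the full control effect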
Procedure, shortened: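 FRET read-out (405 nm excitation, 460/530 nm emission) of a beta-lactamase reporter under a STAT-inducible element in ME-180 cervical carcinoma cells. Cells with compound receive 40 pM IL-6 for 5 h. Values are normalised to AC90 stimulation and AC90 JAK-inhibitor controls.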

[5] = target: Glucocorticoid receptor (Homo sapiens) (UniProt P04150); experiment: GR-GFP Redistribution (AID 450;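 active = compounds whose dose series gives a full or clear partial fitted curve of increased nuclear translocation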; note: potency is the fitted concentration of half-maximal effect); settings: U2OS GR-GFP nuclear translocation, laser cytometry, 2 h
[6] = target: Glucocorticoid receptor (Homo sapiens) (UniProt P04150); experiment: GR-EFC Redistribution (AID 451; calls by dose curve; note: potency is the fitted concentration of half-maximal effect); settings: CHO-K1 GR-EFC translocation, beta-gal luminescence, 2 h
Procedure, shortened: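 CHO-K1 cells stably expressing nuclear-localized β-gal enzyme acceptor and GR fused C-terminally to the enzyme donor fragment; ligand-driven nuclear translocation restores β-gal by complementation. Compounds titrated up to 46 uM final, 2 h at 37 °C; luminescence read.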

[7] = target: Mitogen-activated protein kinase 10 (Mus musculus) (UniProt Q61831); experiment: JNK3 AlphaScreen Assay (AID 530); settings: JNK3 lysate, c-Jun phosphorylation; series mostly up to 11.4 µM;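 note: kinase came from lysate of stimulated human HepG2 cells; signal reports phosphorylation of biotinylated GST-cJun 1-79 at Ser73 with 10 µM ATP; % is set by controls: 0 for no effect and ±100 for the full control effect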
Procedure, shortened: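 Phosphorylation of biotinylated GST-cJun(1-79) at Ser73 is measured by AlphaScreen proximity luminescence. Enzyme is JNK3 in HepG2 lysates activated with interleukin-1beta and tumor necrosis factor alpha; ATP is 10 uM final.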

[8] = target: 3',5'-cyclic-AMP phosphodiesterase 4B (Homo sapiens) (UniProt Q07343); experiment: qHTS Assay for Inhibitors of PDE-IV (AID 607; active = well fitted activation curve with a large enough effect in the main read-out, with a control signal flat, not every such curve was filed as active; note: % of control where 0% means no effect); settings: HEK293 ACTOne CNG channel cells, membrane potential fluorescence; series mostly up to 22.9 µM
Procedure, shortened: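 Cell-based read-out of cAMP via a modified cyclic nucleotide-gated channel and membrane potential dye (535/590 nm) in HEK293 cells expressing PDE4 endogenously. Compounds tested up to 22.9 uM final; 100 uM RO 20-1724 reference.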

Chain of Lysosomal acid glucosylceramidase (Homo sapiens) (P04062 whole entry, looked up): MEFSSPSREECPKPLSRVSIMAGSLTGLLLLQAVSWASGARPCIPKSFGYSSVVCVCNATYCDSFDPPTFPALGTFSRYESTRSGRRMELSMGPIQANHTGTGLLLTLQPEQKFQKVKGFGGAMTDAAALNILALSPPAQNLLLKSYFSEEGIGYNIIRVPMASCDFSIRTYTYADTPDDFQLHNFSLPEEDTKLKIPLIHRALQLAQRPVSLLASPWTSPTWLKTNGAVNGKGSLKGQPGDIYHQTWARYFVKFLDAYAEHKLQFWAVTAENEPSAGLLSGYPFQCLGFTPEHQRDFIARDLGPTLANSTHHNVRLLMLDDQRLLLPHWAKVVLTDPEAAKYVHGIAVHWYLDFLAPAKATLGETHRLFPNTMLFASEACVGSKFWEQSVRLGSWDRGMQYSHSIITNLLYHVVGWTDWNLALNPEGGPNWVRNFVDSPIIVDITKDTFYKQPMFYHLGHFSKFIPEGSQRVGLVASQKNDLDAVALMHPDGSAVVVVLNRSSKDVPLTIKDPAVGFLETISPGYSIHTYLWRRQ
Chain of Glucocorticoid receptor (Homo sapiens) (P04150 whole entry, looked up, the tested form may be a part): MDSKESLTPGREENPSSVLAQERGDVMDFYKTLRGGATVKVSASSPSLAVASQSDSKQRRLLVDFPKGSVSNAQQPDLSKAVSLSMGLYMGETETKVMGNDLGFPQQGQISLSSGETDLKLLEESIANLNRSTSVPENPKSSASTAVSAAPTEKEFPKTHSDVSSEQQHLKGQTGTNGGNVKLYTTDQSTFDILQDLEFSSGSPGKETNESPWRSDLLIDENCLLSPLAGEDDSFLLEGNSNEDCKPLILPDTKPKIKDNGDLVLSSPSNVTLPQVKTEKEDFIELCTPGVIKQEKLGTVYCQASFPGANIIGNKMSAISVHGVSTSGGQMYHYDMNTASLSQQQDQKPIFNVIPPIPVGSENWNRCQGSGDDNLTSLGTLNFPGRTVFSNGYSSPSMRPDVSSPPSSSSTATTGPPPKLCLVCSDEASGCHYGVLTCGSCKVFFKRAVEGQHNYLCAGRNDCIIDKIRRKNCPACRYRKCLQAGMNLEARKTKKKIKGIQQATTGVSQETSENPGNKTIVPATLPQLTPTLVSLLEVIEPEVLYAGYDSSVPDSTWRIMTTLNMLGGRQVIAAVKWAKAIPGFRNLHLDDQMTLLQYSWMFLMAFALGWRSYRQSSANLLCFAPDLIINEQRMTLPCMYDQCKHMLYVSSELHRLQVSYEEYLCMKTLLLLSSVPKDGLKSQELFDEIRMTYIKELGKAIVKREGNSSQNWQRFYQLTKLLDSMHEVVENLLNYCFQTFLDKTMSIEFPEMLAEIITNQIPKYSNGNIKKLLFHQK
Chain of 3',5'-cyclic-AMP phosphodiesterase 4B (Homo sapiens) (Q07343 whole entry, looked up): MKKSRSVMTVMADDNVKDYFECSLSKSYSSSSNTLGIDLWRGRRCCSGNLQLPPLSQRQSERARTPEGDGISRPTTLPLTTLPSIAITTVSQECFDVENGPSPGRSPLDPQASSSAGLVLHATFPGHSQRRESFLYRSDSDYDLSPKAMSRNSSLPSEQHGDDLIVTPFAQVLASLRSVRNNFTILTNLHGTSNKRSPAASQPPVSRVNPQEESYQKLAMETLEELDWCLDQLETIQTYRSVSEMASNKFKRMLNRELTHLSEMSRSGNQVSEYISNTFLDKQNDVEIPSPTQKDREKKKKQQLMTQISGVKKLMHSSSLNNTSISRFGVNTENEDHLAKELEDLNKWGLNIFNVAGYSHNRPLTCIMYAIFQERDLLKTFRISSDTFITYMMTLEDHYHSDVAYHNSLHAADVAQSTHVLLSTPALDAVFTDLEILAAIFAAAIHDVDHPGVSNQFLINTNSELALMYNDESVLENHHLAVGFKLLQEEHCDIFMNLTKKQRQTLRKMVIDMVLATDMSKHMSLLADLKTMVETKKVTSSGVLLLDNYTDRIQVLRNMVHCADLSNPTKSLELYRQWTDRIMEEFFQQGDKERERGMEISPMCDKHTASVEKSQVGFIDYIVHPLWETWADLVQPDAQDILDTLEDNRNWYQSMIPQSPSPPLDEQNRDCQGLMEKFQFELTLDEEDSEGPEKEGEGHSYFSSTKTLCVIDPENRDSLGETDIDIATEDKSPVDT

CC(C)=CCNc1ncnc2nc[nH]c12
inactive: Potency [1] > 11.4 µM | activity change, negative = inhibition [2] 3.85% | activity change, negative = inhibition [3] 6.81% | activity, negative = inhibition [4] 5.75% | Potency [5] > 46 µM | Potency [6] > 9.22 µM | Potency [7] | Potency [8]

O=C1c2ccccc2-c2ccc(N=[N+]([O-])c3ccc4c(c3)C(=O)c3ccccc3-4)cc21
inactive: Potency [1] > 11.4 µM | activity change, negative = inhibition [2] 5.38% | activity change, negative = inhibition [3] 10.2% | activity, negative = inhibition [4] 7.21% | Potency [5] > 46 µM | Potency [6] > 9.22 µM | Potency [7] | Potency [8]

C(CCc1nnc2c(n1)CCCC2)Cc1nnc2c(n1)CCCC2
inactive: Potency [1] > 11.4 µM | activity change, negative = inhibition [2] 6.86% | activity change, negative = inhibition [3] -8.87% | activity, negative = inhibition [4] 0.257% | Potency [5] > 46 µM | Potency [6] > 9.22 µM | Potency [7] | Potency [8]

CC(C)CCNc1ncnc2[nH]ncc12
inactive: Potency [1] > 11.4 µM | activity change, negative = inhibition [2] 6.28% | activity change, negative = inhibition [3] -25.7% | activity, negative = inhibition [4] -5.65% | Potency [5] > 46 µM | Potency [6] > 9.22 µM | Potency [7] | Potency [8]

CC(C)CN(CC#N)CC(C)C
inactive: Potency [1] > 11.4 µM | activity change, negative = inhibition [2] 6.22% | activity change, negative = inhibition [3] 12.7% | activity, negative = inhibition [4] 5.79% | Potency [5] > 46 µM | Potency [6] > 9.22 µM | Potency [7] | Potency [8]

CSCC[C@@H](C(=O)O)N(C)C
inactive: Potency [1] > 11.4 µM | activity change, negative = inhibition [2] 3.21% | activity change, negative = inhibition [3] 7.85% | activity, negative = inhibition [4] 2.15% | Potency [5] > 46 µM | Potency [6] > 9.22 µM | Potency [7] | Potency [8]

O=C(O)CCN1C(=S)CSC1=S
inactive: Potency [1] > 11.4 µM | activity change, negative = inhibition [2] -2.79% | activity change, negative = inhibition [3] 8.02% | activity, negative = inhibition [4] 10.1% | Potency [5] > 46 µM | Potency [6] > 9.22 µM | Potency [7] | Potency [8]

COc1ccc2c(c1)[n+]([O-])c(/C(C)=N/NC(N)=S)c(C)[n+]2[O-]
inactive: Potency [1] > 11.4 µM | activity change, negative = inhibition [2] -7.76% | activity change, negative = inhibition [3] 5.82% | activity, negative = inhibition [4] 0.294% | Potency [5] > 46 µM | Potency [6] > 9.22 µM | Potency [7] | Potency [8]

CCOc1ccc(N=NS(=O)(=O)O)cc1
inactive: Potency [1] > 11.4 µM | activity change, negative = inhibition [2] 8.26% | activity change, negative = inhibition [3] -0.735% | activity, negative = inhibition [4] 8.88% | Potency [5] > 46 µM | Potency [6] > 9.22 µM | Potency [7] | Potency [8]

c1cncc(CSc2ncnc3nc[nH]c23)c1
inactive: Potency [1] > 11.4 µM | activity change, negative = inhibition [2] -2.25% | activity change, negative = inhibition [3] 19.6% | activity, negative = inhibition [4] 8.79% | Potency [5] > 46 µM | Potency [6] > 9.22 µM | Potency [7] | Potency [8]

C[C@H](OP(=O)(O)O)[C@H](N)C(=O)O
inactive: Potency [1] > 11.4 µM | activity change, negative = inhibition [2] 0.907% | activity change, negative = inhibition [3] 13.7% | activity, negative = inhibition [4] -1.55% | Potency [5] > 46 µM | Potency [6] > 9.22 µM | Potency [7] | Potency [8]

Cc1cccc2cc3ccc4ccccc4c3cc12
inactive: Potency [1] > 11.4 µM | activity change, negative = inhibition [2] -0.591% | activity change, negative = inhibition [3] -3.47% | activity, negative = inhibition [4] 19.6% | Potency [5] > 46 µM | Potency [6] > 9.22 µM | Potency [7] | Potency [8]

CC(=O)Nc1cc(CN2CCCCC2)c(O)c2ncccc12
inactive: Potency [1] > 11.4 µM | activity change, negative = inhibition [2] 4.21% | activity change, negative = inhibition [3] -27.8% | activity, negative = inhibition [4] 6.71% | Potency [5] > 46 µM | Potency [6] > 9.22 µM | Potency [7] | Potency [8]

NC(=O)N[C@H](CC(=O)O)C(=O)O
inactive: Potency [1] > 11.4 µM | activity change, negative = inhibition [2] -2.2% | activity change, negative = inhibition [3] 0.469% | activity, negative = inhibition [4] -0.625% | Potency [5] > 46 µM | Potency [6] > 9.22 µM | Potency [7] | Potency [8]

NC(=O)N/N=C1\CC[C@H](O)C[C@@H]1CC(=O)O
inactive: Potency [1] > 11.4 µM | activity change, negative = inhibition [2] 11.5% | activity change, negative = inhibition [3] 5.67% | activity, negative = inhibition [4] 0.119% | Potency [5] > 46 µM | Potency [6] > 9.22 µM | Potency [7] | Potency [8]

C[N+](C)([O-])Cc1cc(-c2ccccc2)ccc1O
inactive: Potency [1] > 11.4 µM | activity change, negative = inhibition [2] -2.32% | activity change, negative = inhibition [3] 1.32% | activity, negative = inhibition [4] -3.36% | Potency [5] > 46 µM | Potency [6] > 9.22 µM | Potency [7] | Potency [8]

COc1ccc(Cc2ccc3[nH]c(=O)cc(C)c3c2)cc1S(=O)(=O)O
inactive: Potency [1] > 11.4 µM | activity change, negative = inhibition [2] 7.37% | activity change, negative = inhibition [3] 8.36% | activity, negative = inhibition [4] 5.41% | Potency [5] > 46 µM | Potency [6] > 9.22 µM | Potency [7] | Potency [8]

OC[C@@H](O)[C@@H](O)[C@@H](O)[C@@H](O)c1nc2ccc(Cl)cc2[nH]1
inactive: Potency [1] > 11.4 µM | activity change, negative = inhibition [2] 4.42% | activity change, negative = inhibition [3] 10.1% | activity, negative = inhibition [4] -0.802% | Potency [5] > 46 µM | Potency [6] > 9.22 µM | Potency [7] | Potency [8]
